Sampled rows, rich in hits. Any-hit rate of the full collection: about 1.3%.
PREPL inhibitor = PREPL enzyme inhibitors, primary screen, biochemical, fluorescence polarization | Prolyl endopeptidase-like (Homo sapiens), Q4J6C6 | recombinant PREPL, fluorescence polarization activity-based probe | inhibition, % at 5.96 µM | hit rate 0.68% among 320,000 | AID 2751, 2010; in the data active = inhibition above about 43%;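 note: 0% = enzyme with DMSO and 100% = wells lacking enzyme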
MIN6 prolif-1 = inducers of MIN6 beta-cell proliferation, primary screen, ATP luminescence, uHTS; MIN6 cells proliferation, ATPlite luminescence, 48 h; cells starved in 0.2% serum; 100% = growth in 10% serum; proliferation, % at 10 µM; hit rate 0.29% among 330,000; AID 2380, 2010;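 active = compounds whose signal lies at least 3.5 SD above the mean of all wells on their plate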;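 note: 0% = DMSO-treated cells in low-serum medium and 100% = 10% serum control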
UBC13 polyUb = UBC13 polyubiquitin chain formation inhibitors, primary screen, biochemical, TR-FRET, uHTS. hit rate 0.47% among 330,000. Ubiquitin-conjugating enzyme E2 N (Homo sapiens), P61088. inhibition, % at 20 µM; in the data active = inhibition above about 45%, passing the limit was not always enough
Target sequence (P61088 whole entry, looked up): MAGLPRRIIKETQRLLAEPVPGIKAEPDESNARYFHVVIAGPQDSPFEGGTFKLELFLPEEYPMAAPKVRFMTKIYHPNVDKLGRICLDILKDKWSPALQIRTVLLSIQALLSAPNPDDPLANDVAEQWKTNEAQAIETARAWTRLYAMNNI
DNA FID counter = compounds displacing fluorescent DNA intercalator, primary screen, artefact control for HCV NS3 helicase inhibitor project, biochemical, FID fluorescence | DNA fluorescent intercalator displacement | inhibition, % at 7.9 µM | hit rate 0.17% among 290,000 | AID 1845, 2009; in the data active = inhibition above about 37%;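 note: 0% = vehicle and 100% = reference compound; higher means more ethidium bromide displaced from hairpin DNA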
RAD52 inh = RAD52 DNA annealing inhibitors, primary screen, biochemical, FRET, single point, set 2 | recombinant RAD52 DNA annealing, FRET fluorescence | inhibition, % at 18.7 µM | hit rate 0.46% among 360,000;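 active = every replicate showing at least 50% inhibition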
Target sequence (P43351 whole entry, looked up): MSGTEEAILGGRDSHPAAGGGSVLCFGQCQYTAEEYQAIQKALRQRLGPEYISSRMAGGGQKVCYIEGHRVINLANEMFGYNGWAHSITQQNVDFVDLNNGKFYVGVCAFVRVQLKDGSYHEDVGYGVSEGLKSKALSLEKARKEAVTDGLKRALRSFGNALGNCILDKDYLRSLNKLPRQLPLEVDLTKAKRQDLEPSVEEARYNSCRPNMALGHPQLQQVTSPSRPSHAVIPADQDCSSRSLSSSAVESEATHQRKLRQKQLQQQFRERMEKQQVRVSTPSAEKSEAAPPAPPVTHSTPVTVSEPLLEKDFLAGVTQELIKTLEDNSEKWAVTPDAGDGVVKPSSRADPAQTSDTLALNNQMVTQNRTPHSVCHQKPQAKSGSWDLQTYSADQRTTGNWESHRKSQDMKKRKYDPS
RAD54 inh = inhibitors of human RAD54 branch migration, primary screen, biochemical, fluorescence, single point. hit rate 0.14% among 360,000. AID 602329, 2012. DNA repair and recombination protein RAD54-like (Homo sapiens), Q92698. RAD54 Holliday junction branch migration, FAM/BHQ fluorescence. inhibition, % at 10.4 µM;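 active = mean normalized replicate activity at least 40 and at least half of replicates scoring 40 or more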;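 note: 0% = median of neutral control wells and 100% = median of positive control wells; inhibitors cause a drop in the FAM fluorescence signal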
MIN6 prolif-2 = inducers of beta-cell proliferation in MIN6, confirmation, MIN6 cells, mouse; shares compounds with MIN6 prolif-1; ATPlite luminescence, 48 h; cells kept in 0.2% serum; scaled between 0.2% and 10% serum; proliferation increase, % at 50 µM; 920 tested, under 10 active; AID 463095, 2010;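 active = proliferation increase above 40% at any of the four tested concentrations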
* marks the source's active call; other numbers are inactive results; x = no result shown.

SMILES	PREPL inhibitor	MIN6 prolif-1	UBC13 polyUb	DNA FID counter	RAD52 inh	RAD54 inh	MIN6 prolif-2
O=C(C1=C[C@H](c2coc3ccccc3c2=O)C[C@H](OCc2ccc(CO)cc2)O1)N1CCN(Cc2ccc3c(c2)OCO3)CC1	14.2	-5.5	12.2	-18.2	-23.7	0.3	x
O=C(C1CCCC1)N1CC(=O)N2[C@H](C1)[C@@H](c1ccc(C#CC3CCCC3)cc1)[C@@H]2CO	x	x	x	x	-8.2	x	x
CCC[C@H](CN[C@@H](CNC)[C@H](C)O)NCCc1ccc(OC)cc1	11.5	-0.5	11.1	-0.3	8.3	2.7	x
COc1ccc(-c2n[nH]c(=S)n2C2CCCCC2)cc1	6.6	7.6*	1.0	-18.7	x	x	-3.7
Cc1nn(-c2ccccc2)c(N)c1N=Nc1cccnc1	4.7	-3.3	-22.7	-6.5	-6.0	x	x
C[C@@H]1CCCCO[C@H](CN(C)C(=O)Cc2ccccc2)[C@@H](C)CN([C@@H](C)CO)C(=O)c2cc(NC(=O)Nc3ccccc3)ccc2O1	x	x	x	x	-3.2	1.0	x
Nc1nc(Nc2ccc(Cl)cc2)nc(NCCO)c1[N+](=O)[O-]	-75.7	14.8*	-4.1	-0.1	-13.5	0.7	3.9
CCS(=O)(=O)N1CC(=O)N2[C@@H](CO)[C@H](c3ccc(C#CC4CCCCC4)cc3)[C@@H]2C1	x	x	x	x	-11.5	x	x
Cc1ccc(S(=O)(=O)N(C)C)cc1NC(=O)COC(=O)c1n[nH]c(=O)c2ccccc12	-2.1	11.5*	11.8	-5.7	-12.3	x	0.9
C[C@H]1CN([C@@H](C)CO)S(=O)(=O)c2ccc(-c3ccncc3)cc2O[C@H]1CN(C)S(=O)(=O)c1ccccc1F	x	x	x	x	-6.2	6.3	x
COC(=O)c1ccc(N2CCN(C)CC2)c(NC(=O)COc2ccc(C)cc2)c1	-30.4	11.2*	7.8	1.9	-13.5	2.0	-4.4
O=C(C1CCCCC1)N1CC[C@@H]2[C@@H](CO)Nc3ccc(Br)cc3[C@@H]21	x	x	x	x	-2.2	0.2	x
CCOC(=O)c1c(S(=O)(=O)NCCc2ccccc2)c(C)n(C)c1C	-0.2	11.7*	3.1	-32.4	-15.8	-3.3	-5.2
Cn1nc(-c2ccc(Cl)cc2)c2cc(C(=O)NCC3CCCO3)sc21 (stereo not given)	7.4	-0.8	28.6	-18.9	-8.2	4.5	x
CC(C)NC(=O)N(C)C[C@H]1OCCCC[C@@H](C)Oc2ccc(NS(=O)(=O)c3ccccc3)cc2C(=O)N([C@@H](C)CO)C[C@@H]1C	x	x	x	x	3.4	x	x
COc1cc(/C(C)=N/NC(=O)c2nnn(-c3nonc3N)c2-c2cccs2)ccc1O	7.3	4.6*	-0.8	-23.4	-14.7	18.6	-3.8
O=C(Cn1cc[n+](CC(=O)c2ccccc2)c1)c1ccccc1	-2.6	-0.4	10.5	32.7	x	9.8	x
C[C@H](CO)N1C[C@H](C)[C@@H](CN(C)C(=O)c2cnccn2)Oc2cc(Br)ccc2S1(=O)=O	x	x	x	x	4.3	-3.4	x
CCCNC(=O)N[C@@H]1CC[C@@H](CC(=O)N2CCN(C)CC2)O[C@H]1CO	x	x	x	x	-4.5	-1.0	x
NS(=O)(=O)c1ccc(NC(=O)c2ccc3c(c2)CCCC3)cc1	-1.5	5.3*	8.9	-11.3	-12.5	0.2	-0.4
CC1CCCC(C)N1C(=O)c1cccc2c1-c1ccccc1/C2=N/O (stereo not given)	-1.0	5.5*	6.2	-24.5	x	-4.0	-5.7
CCc1nc(N)c(C#N)c(-c2ccco2)c1C	5.9	7.1*	4.9	-1.1	x	-4.1	4.3
Cc1ccc(CNC(=O)CCCCCNC(=O)N2CCn3c2nc2ccccc23)cc1	5.2	4.9	0.2	-62.9	-11.1	-27.3	x
S=C1NCCc2ccccc2C1c1ccccc1Cl (stereo not given)	-5.7	5.3*	4.9	-1.6	x	-1.2	-6.4
c1ccc(Cn2nnnc2CN2CCCC2)cc1	2.2	4.8*	0.3	4.5	x	-4.0	1.7
SMILES	PREPL inhibitor	MIN6 prolif-1	UBC13 polyUb	DNA FID counter	RAD52 inh	RAD54 inh	MIN6 prolif-2
CC(=O)N1c2ccc(S(=O)(=O)N3CCCC3)cc2CC1C(=O)NC(C)C (stereo not given)	16.6	12.6*	5.9	-0.5	-13.4	-10.6	1.3
CCCC#Cc1ccc2c(c1)O[C@H](CN(C)Cc1cccnc1)[C@@H](C)CN([C@@H](C)CO)S2(=O)=O	x	x	x	x	18.0	-3.8	x
C[C@@H]1CN([C@@H](C)CO)C(=O)c2cc(NC(=O)CCC(F)(F)F)ccc2O[C@H]1CN(C)S(=O)(=O)c1ccc(F)cc1	x	x	x	x	-2.8	4.9	x
COc1ccc(Cc2nnc(SCC(=O)NCCc3ccccc3)o2)cc1	-6.7	2.1	3.8	-26.0	x	-2.6	x
CCCN1C[C@H](C)[C@H](OC)CN(C)C(=O)c2cc(NC(=O)C3CC3)ccc2OC[C@@H]1C	x	x	x	x	4.0	9.4	x
CCCCN1C2=C(C(=O)CC(C)(C)C2)C(c2ccccc2)C2=C1c1ccccc1C2=O (stereo not given)	20.1	8.2*	-16.6	-15.3	x	-2.5	-0.7
C[C@@H]1CN([C@@H](C)CO)C(=O)c2cc(NC(=O)CCC(F)(F)F)ccc2O[C@@H](C)CCCCO[C@@H]1CN(C)C(=O)C1CCCCC1	x	x	x	x	-6.2	-0.4	x
C[C@H]1CN([C@@H](C)CO)C(=O)c2cc(NS(C)(=O)=O)ccc2O[C@H]1CN(C)C(=O)Nc1cccc2ccccc12	x	x	x	x	-17.2	-5.5	x
COc1ccc(CS(=O)(=O)CC(C)(O)c2ccccc2Cl)cc1 (stereo not given)	-2.3	8.9*	6.3	-13.5	-1.4	-2.3	-3.6
CCCCC(OC(=O)CN1C(=O)COc2ccccc21)C(=O)NC1CCCCC1 (stereo not given)	6.2	10.9*	3.6	-38.0	-2.2	-5.7	-4.5
Cc1c(NC(=O)C(C)OC(=O)CCc2c[nH]c3ccccc23)c(=O)n(-c2ccccc2)n1C (stereo not given)	-1.9	11.9*	-0.8	x	-5.9	-6.6	0.5
Cc1cccc(N2CCN(C(=S)NC3CCCCC3)CC2)c1C	-3.0	7.9*	4.9	-1.8	-0.2	x	0.2
COC(C(=O)Nc1ccnn1C1CCN(Cc2ccc(Cl)s2)CC1)c1ccccc1 (stereo not given)	18.1	2.7	-0.3	-12.4	-5.2	2.4	x
C[C@H](CO)N1C[C@H](C)[C@H](CN(C)C(=O)Nc2ccccc2)Oc2ncc(C#Cc3ccc(C(F)(F)F)cc3)cc2C1=O	x	x	x	x	1.7	-2.3	x
CCCN(C)C[C@@H]1Oc2cc(C#CCC(C)C)ccc2S(=O)(=O)N([C@@H](C)CO)C[C@H]1C	x	x	x	x	-14.6	x	x
C/C(=N/Nc1ncc(C(F)(F)F)cc1Cl)c1ccncc1	-4.1	7.8*	1.2	-3.8	-4.0	3.7	-2.6
CCN1CCN(C(=O)c2ccc(COc3cccc(Cl)c3)o2)CC1	-11.5	0.0	3.9	-3.9	-6.3	1.0	x
Cc1cc(NC(=O)c2c(-c3c(Cl)cccc3Cl)noc2C)n(C)n1	1.5	6.8*	3.6	-0.9	-8.0	-1.0	2.3
COc1ccc(C2NCCc3c2[nH]c2ccccc32)cc1CN1CCc2cc(OC)c(OC)cc2C1C (stereo not given)	x	x	x	17.9	x	x	x
COc1ccc(Cl)cc1C(=O)OCC(=O)NCCNC(=O)COC(=O)c1cc(Cl)ccc1OC	8.5	9.7*	7.5	-42.4	-21.9	-1.5	1.1
